In the library only some 2.3% were active in any assay of this set; here they are far more common.
Jurkat NFkB inh = lowers PMA/ionomycin-induced NF-kB signal in Jurkat cells; 330,000 tested, 0.53% active; PMA/ionomycin-induced NF-kB luciferase reporter, luminescence; inhibition, % at 4 µM; in the data active = inhibition above about 50%
Gli-Sufu block = blocks Gli-Sufu signaling in a luciferase reporter; Sufu-KO-LIGHT fibroblasts, Gli luciferase reporter luminescence; inhibition, % at 5 µM; AID 588413; 340,000 tested, 0.74% active;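 active = inhibition above about 55%, limit read from the data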;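 also: 0% = DMSO-treated cells and 100% = wells with medium but no cells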
LMP1 NFkB inh = inhibitors of Epstein-Barr LMP1-induced NF-kappaB reporter. 350,000 tested, 0.69% active. inhibition, % at 12.5 µM. LMP1-induced NF-kappaB luciferase reporter cells, luminescence; in the data active = inhibition above about 41%;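 also: 0% = neutral control wells and 100% = reference inhibitor control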
697 NFkB inh = inhibitors of the PMA/ionomycin-induced NF-kB reporter in 697 B cells | 697 B-cell NF-kB luciferase reporter, 16 h | inhibition, % at 4 µM | 330,000 tested, 0.33% active; in the data active = inhibition above about 35%
MITF TRPM1 inh = MITF TRPM1 promoter inhibition in SK-MEL-5 cells. SK-MEL-5 TRPM1 promoter luciferase, 24 h. inhibition, % at 12.5 µM. 330,000 tested, 0.83% active;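 active = mean inhibition across replicates of 60% or more, whatever share of single replicates reaches that level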
Shn3 3UTR inh = reduces Shn3 3'UTR luciferase signal in osteoblasts. inhibition, % at 12.5 µM. Clone20 osteoblast Shn3 3'UTR firefly luciferase, 24 h. 360,000 tested, 0.52% active. AID 588674;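 active = mean inhibition of at least 75% with every replicate also reaching 75%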;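 also: 0% = median of neutral control wells and 100% = pilot-screen positive control compound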
Gli-Sufu confirm = Gli-SUFU antagonism confirmation, single concentration; shares compounds with Gli-Sufu block; Sufu-KO-LIGHT cells, Gli luciferase reporter, luminescence; inhibition, % at 5 µM; 2,500 tested, 40% active; AID 602428;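 active = mean inhibition at 5 µM reaching about 45%, limit read from the data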;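 also: plate controls were DMSO-treated cells for no effect and wells lacking cells for full effect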
Gli cytotox = cytotoxicity counter-screen for Gli-SUFU antagonists | shares compounds with Gli-Sufu block | 2,500 tested, 32% active | Sufu-KO-LIGHT cells cytotoxicity, ATP luminescence | cytotoxicity, % at 5 µM;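 active = mean cytotoxicity at 5 µM above about 25%, limit read from the data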;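 also: cells exposed to compound overnight for roughly 16 to 18 hours; plate controls were DMSO wells with cells for no effect and medium without cells for full effect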
Wnt3a counter = counter-screen for Gli-SUFU antagonists: Wnt3a reporter inhibition | inhibition, % at 6.25 µM | shares compounds with Gli-Sufu block | 2,500 tested, 20% active | Wnt-LIGHT cells, Wnt3a-driven luciferase reporter, luminescence;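 active = mean inhibition above about 25%, limit read from the data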
Starred values were filed as active, the others as inactive; x = not tested or not shown.

SMILES	Jurkat NFkB inh	Gli-Sufu block	LMP1 NFkB inh	697 NFkB inh	MITF TRPM1 inh	Shn3 3UTR inh	Gli-Sufu confirm	Gli cytotox	Wnt3a counter
Cc1ccc(O)c(NC(=O)C2=CC(c3cccs3)=NS(=O)(=O)N2C)c1	7.6	93.9*	6.5	-15.9	-2.1	1.0	15.7	-3.5	2.8
O=C(Nc1ccc(F)cc1)C1CCCN(S(=O)(=O)c2ccc3[nH]c(=O)ccc3c2)C1 (stereo not drawn)	6.8	-18.3	0.1	15.0	4.8	-19.5	x	x	x
CN(C)NC1=CC(=[N+]2CCCC2)CC(C)(C)C1	-0.6	0.6	-1.1	-4.8	-4.0	16.4	x	x	x
NC(=S)N=Nc1c(O)[nH]c2ccccc12	12.2	-4.9	-2.2	13.4	-1.2	-3.5	x	x	x
Cc1cc(Br)c(S(=O)(=O)NCc2ccncc2)cc1C	48.6	54.0	16.8	-19.1	21.2	82.7	52.0*	21.8	25.9*
Cc1ccccc1OCC(=O)NNC(=O)c1ccoc1C	12.0	-12.9	-3.8	16.3	-5.7	-2.1	x	x	x
Cc1cccc(NC(=O)CS(=O)(=O)c2c[nH]c3ccccc23)c1C	-5.9	5.0	-0.8	-11.6	-1.0	-2.5	x	x	x
CCOC(=O)c1c(C)[nH]c(C(=O)Nc2ccc(NC(C)=O)cc2)c1C	0.7	-2.6	-2.1	23.2	15.5	22.3	x	x	x
O=C(c1ccccc1Cl)N1CCC(N2CCC(C(=O)N3CCCC3)CC2)CC1	-6.2	92.2*	0.2	-43.5	-8.6	-21.2	9.2	13.3	-20.8
CC[C@H](C)[C@H](NC(=O)CNC(=O)COc1cc2c(c3oc(=O)cc(C)c13)CCC(C)(C)O2)C(=O)O	14.0	-1.7	-4.7	5.7	-0.3	7.3	x	x	x
C#CC[N+](C)(C)CCCCCCCCCC	29.8	55.7*	13.7	-7.5	12.1	43.5	58.4*	36.5*	47.5*
COCCCNC(=O)/C(C#N)=C/c1c(N2CCN(c3cccc(Cl)c3)CC2)nc2c(C)cccn2c1=O	-32.8	13.2	7.6	-10.7	-3.4	-2.4	x	x	x
COC(=O)c1nnn(CC(=O)Nc2cccc(Cl)c2C)c1C(=O)OC	-5.7	99.3*	-6.3	-6.7	-4.2	-2.9	18.1	-1.9	1.5
CN(C)c1ccccc1C(=O)N1CCCC(C(=O)c2ccc3ccccc3c2)C1 (stereo not drawn)	-7.6	61.1*	14.4	0.6	2.1	1.6	25.9	6.5	-20.1
CC(NC(=O)c1cccc(S(=O)(=O)N2CCN(C)CC2)c1)C1CC2CCC1C2 (stereo not drawn)	3.9	57.7*	2.4	16.9	2.2	-7.7	15.7	12.2	-30.7
COc1ccc(NS(=O)(=O)c2ccc3c(c2)OCCO3)cc1OC	25.3	65.9*	31.5	-16.5	25.3	75.3	59.8*	29.0*	30.4*
CC(C)C(=O)N1CCN(c2ccccc2NC(=O)COc2ccccc2)CC1	7.3	54.3	-2.5	-6.7	21.4	7.2	28.4	10.0	-21.6
CCn1c(=O)cc(SCC(=O)N2CCN(Cc3ccc4c(c3)OCO4)CC2)c2ccccc21	9.2	15.9	15.9	30.0	6.6	2.9	x	x	x
C=CCNc1nc2c(c(=O)n(C)c(=O)n2C)n1Cc1ccc(F)cc1	27.4	54.0	2.4	-9.5	13.2	69.6	55.4*	19.6	26.0*
O=S(=O)(c1ccc2c(c1)nc(COc1ccc(Cl)cc1)n2CC1CCCO1)N1CCOCC1 (stereo not drawn)	0.7	59.9*	-11.9	-23.4	6.3	19.4	45.4*	9.0	32.8*
COc1ccc(-c2cn(-c3ccc(Cl)cc3)c3[n+]2CCCCC3)cc1	18.0	80.5*	5.8	-17.8	21.1	62.4	78.5*	31.0*	20.3
O=C(O)Cn1nnnc1SCC(=O)Nc1ccccc1F	1.6	56.6*	-3.3	5.2	11.2	4.1	32.5	-0.4	9.5
Cc1sc2nc(SCC(=O)Nc3ccc(Cl)c(C(=O)O)c3)[nH]c(=O)c2c1C	x	-18.4	1.8	x	-14.6	-60.7	x	x	x
Cc1c(C(=O)N2CCN(Cc3ccccc3)CC2)oc2c1C(=O)CC(C)(C)C2	-5.8	51.6	1.5	-8.8	-4.3	-5.5	14.8	12.6	-44.4
CC(C)(C)c1ccc(S(=O)(=O)N2CCN(CC(=O)NC(=O)NC3CCCCC3)CC2)cc1	14.8	-10.9	-4.7	6.1	1.9	21.4	x	x	x
SMILES	Jurkat NFkB inh	Gli-Sufu block	LMP1 NFkB inh	697 NFkB inh	MITF TRPM1 inh	Shn3 3UTR inh	Gli-Sufu confirm	Gli cytotox	Wnt3a counter
CCOc1ccc(NS(=O)(=O)c2ccc(OC)c(NC(=O)c3ccc4c(c3)OCCO4)c2)cc1	-3.2	7.2	10.2	-7.8	-0.7	3.7	x	x	x
COc1ccc(C(=O)Nc2ccc(N3CCN(C)CC3)cc2)cc1	-51.7	-3.7	-24.1	-30.2	-34.2	-71.9	x	x	x
Cn1cc(S(=O)(=O)N2CCc3ccccc32)cc1C(=O)NC(C)(C)C	36.8	61.2*	13.0	19.3	28.8	89.2*	58.1*	35.1*	13.2
CN(Cc1nc2ccccc2c(=O)[nH]1)Cc1nc2ccsc2c(=O)[nH]1	-3.3	62.5*	-9.0	7.7	6.9	9.4	30.8	11.8	39.1*
COc1ccc(/C=C/C(=O)OC(C)CN2CCCCC2)cc1 (stereo not drawn)	5.5	16.4	-2.2	12.1	17.8	5.6	x	x	x
CCOC(=O)c1ccc(NC(=O)CSc2nnc(CNC(=O)c3ccccc3F)o2)cc1	13.3	95.6*	-7.6	2.1	18.9	-4.4	16.9	-8.8	11.5
O=C(NC1CC1)c1ccc2snnc2c1	-2.7	-8.9	1.1	-2.4	-0.1	7.5	x	x	x
O=C1NC(=O)c2cc(NC(=O)c3cccc4ccccc34)ccc21	-15.7	14.9	2.9	-0.3	x	5.3	x	x	x
CC1=NOC(=O)/C1=C\c1ccc(-c2ccc(Br)cc2C(=O)O)o1	-11.5	3.8	-4.2	1.5	-7.2	-37.9	x	x	x
Clc1ccc(-c2nc3cnccn3c2NC2CCCC2)cc1	-15.6	6.9	5.8	-40.8	-3.4	4.4	x	x	x
C/C(=N\NC(=O)c1ccccc1O)c1c(O)cc(C)oc1=O	-6.2	58.3*	-14.1	-25.6	-17.2	1.2	4.1	-2.3	-39.8
O=C(CSc1ccc(Cl)cc1)N1CCCC1	-9.5	-23.4	-0.6	1.3	-47.9	-17.3	x	x	x
CN1C(=O)CSC1=Nc1cccc(Cl)c1	6.4	2.7	5.1	-3.3	2.6	21.9	x	x	x
COc1cccc(OC)c1/C(O)=C(\C#N)c1nc2ccccc2[nH]1	-2.0	51.4	-1.5	4.0	-4.5	15.3	19.1	22.1	-7.3
